Results taken from PubChem BioAssay.

Experiments:
[1] = target: Tumor necrosis factor receptor superfamily member 10B (Homo sapiens) (UniProt O14763); test: viability loss of caspase-8 NB7 cells with TRAIL – with/without TRAIL, luminescence panel, confirmation (AID 651596); settings: NB7 neuroblastoma + caspase-8, TRAIL sensitization, NB7 Caspase-8, with TRAIL, mean of runs, at 10 µM, stronger effect = higher value
[2] = as above; settings: NB7 neuroblastoma + caspase-8, without TRAIL, NB7 Caspase-8, without TRAIL, mean of runs, at 10 µM

Sequence of Tumor necrosis factor receptor superfamily member 10B (Homo sapiens) (O14763 whole entry, looked up): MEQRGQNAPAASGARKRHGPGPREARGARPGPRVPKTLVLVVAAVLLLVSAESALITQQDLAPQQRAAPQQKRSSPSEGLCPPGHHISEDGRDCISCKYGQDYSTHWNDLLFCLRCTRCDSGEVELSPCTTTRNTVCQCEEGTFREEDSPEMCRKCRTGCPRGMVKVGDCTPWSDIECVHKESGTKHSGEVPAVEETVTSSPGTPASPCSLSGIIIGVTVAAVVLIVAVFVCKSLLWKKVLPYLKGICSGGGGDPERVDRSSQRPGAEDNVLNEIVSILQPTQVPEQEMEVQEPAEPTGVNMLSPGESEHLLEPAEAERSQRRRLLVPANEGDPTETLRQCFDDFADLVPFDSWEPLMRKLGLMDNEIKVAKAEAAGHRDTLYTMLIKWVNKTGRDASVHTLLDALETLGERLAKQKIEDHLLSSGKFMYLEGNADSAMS

| SMILES | activity [1] | activity [2] |
| --- | --- | --- |
| O=C1c2ccccc2NC(c2ccccc2)N1/N=C/c1ccccc1 (stereo unspecified) | 52.5% | 40.1% |
| Cc1ccccc1C(=O)O/N=C(\N)Cc1cccs1 | 98% | 96.6% |
| CCCOc1ccc(-c2cn3ccccc3n2)cc1 | 92.7% | 91.2% |
| O=[N+]([O-])c1cc(S(=O)(=O)C(F)(F)F)ccc1Sc1nc2ccccc2[nH]1 | 33.1% | 94.2% |
| Cc1nc2cc(NC(=O)c3ccc(Br)s3)ccc2s1 | 71.4% | 63.1% |
| O=C(Nc1ccc2c(c1)nc1n2CCSC1)c1ccco1 | 77.4% | 75.2% |
| COc1ccc(-c2cc3nc(C)cc(N)n3n2)cc1 | 90.2% | 86.5% |
| Cc1ccc(C(=O)N/C(=C\c2ccc(-c3ccccc3[N+](=O)[O-])o2)C(=O)NCCN(C)C)cc1 | 42% | 99.7% |
| Clc1ccc(-c2nc(-c3ccccn3)no2)cc1Cl | 77.5% | 74.5% |
| Nc1nc(N)c2c(ccc3nccc32)[nH]1 | 73.3% | 78.7% |
| O=C(/C=C/c1ccc(Cl)cc1Cl)N1CCc2ccccc21 | 47.9% | 51.4% |
| COc1ccc(-c2ccc3sc4ccccc4c(=O)c3c2)cn1 | 63.2% | 61.5% |
| CC1(C)N=C(N)N=C(N)N1c1cccc(C#N)c1 | 81.8% | 86.1% |
| O=[N+]([O-])c1cc(S(=O)(=O)N2CCCCCC2)ccc1F | 83.9% | 72.6% |
| O=C(NCC1CC1)c1ccc2c3n(nc2c1)-c1ccccc1CO3 | 89.8% | 89.5% |
| COC(=O)c1ccc(N/C=C/C(=O)c2ccccc2)cc1 | 61.3% | 80.2% |
| CC1(C(=O)N/N=C/c2c(F)c(F)c(F)c(F)c2F)CC1(Cl)Cl (stereo unspecified) | 91.5% | 98.4% |
| COc1ccccc1C/C(N)=N/OC(=O)c1cccc([N+](=O)[O-])c1 | 89.8% | 69.6% |
| C#CCSc1nnc(-c2ccc(OC)cc2)o1 | 97.1% | 89.3% |
| COc1ccccc1-c1nnc(-c2ccc(C)cc2)o1 | 46.6% | 43.5% |
| CCOc1cccc2sc(N(CCCN(C)C)C(=O)c3ccc(S(=O)(=O)N4CCc5ccccc5C4)cc3)nc12 | 55.9% | 73.7% |
| Cn1cccc1/C=C1\CCc2ccccc2C1=O | 63.4% | 51.8% |

| SMILES | activity [1] | activity [2] |
| --- | --- | --- |
| O=C(Nc1ccccn1)c1ccc2c(=O)n3c(nc2c1)CCCCC3 | 50.4% | 62.5% |
| Cc1ccc(-c2nnc(-c3cccc4ccccc34)o2)cc1 | 58.2% | 44% |
| CN(NC(=O)c1ccc(Cl)cc1)c1nc(-c2ccccc2)nnc1C(F)(F)F | 61.9% | 57.8% |
| Cc1ccc2nc(-c3ccc(NC(=O)CCN4C(=O)c5ccccc5C4=O)cc3)sc2c1 | 73.7% | 63.9% |
| COc1ccc(S(=O)(=O)N2CCC(C(=O)NCCC3=CCCCC3)CC2)cc1C | 13.8% | 22.2% |
| Cc1ccc(-c2cn3cc([N+](=O)[O-])ccc3n2)cc1 | 50.9% | 41.5% |
| COc1ccc(Cn2c(SCc3ccccc3C)nc3cc(OC)c(OC)cc3c2=N)cc1 | 72.7% | 90.9% |
| O=C(Nc1nc2ccccc2[nH]1)C12CC3CC(CC(C3)C1)C2 | 66.2% | 65.7% |
| COc1ccc(-c2csc(NC(=O)C3CCN(c4ncnc5sc(C)c(C)c45)CC3)n2)cc1OC | 84.3% | 62.9% |
| COc1ccc(NC(=O)c2cccc3c2C(=O)c2ccc(-c4ccc(F)cc4OCc4ccccc4)cc2S3(=O)=O)cc1 | 20.6% | 31.4% |
| O=C(/C=C/Nc1ccccc1C(F)(F)F)c1ccco1 | 97.2% | 99.3% |
| Cc1ccn2cc(-c3cccc(NC(=O)CCC(=O)O)c3)nc2c1 | 70.5% | 60.1% |
| OCC1OC(n2ccc3c2ncn2ncnc32)C(O)C1O (stereo unspecified) | 93.8% | 95.3% |
| CC1CCC(C(C)C)C(OC(=O)Cn2c(-c3ccc(Cl)cc3)[n+](C)c3ccccc32)C1 (stereo unspecified) | 76.7% | 62% |
| COc1cc(/C=N/NC(=O)COc2ccc(C)cc2)ccc1OC(=O)c1cccs1 | 58.4% | 48.5% |
| Cc1ccc(OCC(=O)NC(=S)Nc2ccccn2)c(Br)c1 | 86.3% | 81.9% |
| O=C(N/N=C\c1cccc(OC(=O)c2ccco2)c1)c1ccc2c(c1)OCO2 | 83% | 74.1% |
| CN(NC(=O)C(C)(C)C)c1nc(-c2ccccc2)nnc1C(F)(F)F | 43.9% | 55.6% |
| CCn1cc(-c2cc(C(=O)O)c3ccccc3n2)cn1 | 65% | 58.2% |
| N#Cc1c(C#N)c(SSc2c(C#N)c(C#N)c(N)n2-c2ccccc2)n(-c2ccccc2)c1N | -0.075% | 72.1% |
| CC(C)OC(=O)Nc1ccc2c(c1)N(C(=O)N1CCN(C)CC1)c1ccccc1CC2 | 86.2% | 84.2% |
